Experimental data taken from PMC7862700, “An all-to-all approach to the identification of sequence-specific readers for epigenetic DNA modifications on cytosine”.

What was measured:
Assay in all cases: DAPPL (digital affinity profiling via proximity ligation, sequencing); 10 mM Tris-HCl pH 7.5, 50 mM NaCl, 1 mM DTT, 4% glycerol, room temperature, 30 min; GST-TFs on glutathione beads, 16-mer random dsDNA library, 0.1% formaldehyde crosslink after washing; high values mean tight binding
Conditions in all cases: protein: recombinant; tags: N-terminal GST; dsDNA, one strand shown
[1] = target: T1, ERF (Homo sapiens, UniProt P50548 1-548)
T1 sequence: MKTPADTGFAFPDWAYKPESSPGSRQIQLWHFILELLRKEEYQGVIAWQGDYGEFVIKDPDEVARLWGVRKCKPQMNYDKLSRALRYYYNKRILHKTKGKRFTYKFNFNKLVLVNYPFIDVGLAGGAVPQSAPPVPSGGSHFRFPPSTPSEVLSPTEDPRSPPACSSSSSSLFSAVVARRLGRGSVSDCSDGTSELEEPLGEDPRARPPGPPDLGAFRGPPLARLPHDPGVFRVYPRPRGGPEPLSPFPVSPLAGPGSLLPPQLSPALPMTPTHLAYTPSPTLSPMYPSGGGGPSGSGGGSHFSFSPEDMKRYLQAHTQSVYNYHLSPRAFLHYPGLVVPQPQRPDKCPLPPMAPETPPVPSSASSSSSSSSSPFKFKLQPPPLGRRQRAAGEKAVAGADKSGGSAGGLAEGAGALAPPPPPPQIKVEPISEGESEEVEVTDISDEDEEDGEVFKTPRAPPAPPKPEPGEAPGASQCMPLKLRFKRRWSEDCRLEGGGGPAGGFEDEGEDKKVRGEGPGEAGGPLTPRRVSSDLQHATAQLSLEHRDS
Summary of the method: (§1)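 Binding signal is defined as a hexamer's read frequency for one factor over its frequency for the tag-only sample. To obtain reads, GST-fused human transcription factors were expressed in yeast, captured on glutathione beads, barcoded with DNA and pooled with that sample. Pools met 200 nmole of a 16-mer random double-stranded DNA library in Tris/NaCl/DTT/glycerol buffer for 30 min at room temperature before washing, 0.1% formaldehyde crosslinking, proximity ligation (BsaI/T4 ligase, 1 h, 37 °C), PCR and Illumina NextSeq500 sequencing.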

[2] = target: T2, ETV3L (Homo sapiens, UniProt Q6ZN32 1-361)
T2 sequence: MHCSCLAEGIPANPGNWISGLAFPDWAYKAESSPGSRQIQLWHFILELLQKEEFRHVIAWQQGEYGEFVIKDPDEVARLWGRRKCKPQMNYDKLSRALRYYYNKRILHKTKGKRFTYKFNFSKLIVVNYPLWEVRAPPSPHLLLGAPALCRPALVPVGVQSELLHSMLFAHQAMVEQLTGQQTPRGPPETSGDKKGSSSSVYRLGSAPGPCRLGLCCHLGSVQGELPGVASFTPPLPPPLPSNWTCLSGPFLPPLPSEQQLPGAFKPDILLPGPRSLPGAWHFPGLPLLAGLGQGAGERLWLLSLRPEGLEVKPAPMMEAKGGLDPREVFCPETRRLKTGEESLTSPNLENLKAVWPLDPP
Summary of the method: as §1

[3] = target: T3, ETS2 (Homo sapiens, UniProt P15036 1-469)
T3 sequence: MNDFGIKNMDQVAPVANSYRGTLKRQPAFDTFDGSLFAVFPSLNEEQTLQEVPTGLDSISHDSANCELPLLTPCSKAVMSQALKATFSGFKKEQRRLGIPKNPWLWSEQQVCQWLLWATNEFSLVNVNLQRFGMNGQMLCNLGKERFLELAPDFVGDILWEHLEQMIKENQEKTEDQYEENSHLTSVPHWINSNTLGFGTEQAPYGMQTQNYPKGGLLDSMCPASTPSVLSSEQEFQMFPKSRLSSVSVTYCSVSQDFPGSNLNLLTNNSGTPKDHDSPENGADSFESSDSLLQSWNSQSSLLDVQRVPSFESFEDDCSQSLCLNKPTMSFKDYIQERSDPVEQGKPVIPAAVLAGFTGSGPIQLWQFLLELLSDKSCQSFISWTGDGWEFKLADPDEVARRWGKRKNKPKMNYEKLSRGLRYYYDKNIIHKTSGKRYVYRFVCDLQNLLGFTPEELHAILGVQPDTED
Summary of the method: as §1

[4] = target: T4, SPDEF (Homo sapiens, UniProt O95238 1-335)
T4 sequence: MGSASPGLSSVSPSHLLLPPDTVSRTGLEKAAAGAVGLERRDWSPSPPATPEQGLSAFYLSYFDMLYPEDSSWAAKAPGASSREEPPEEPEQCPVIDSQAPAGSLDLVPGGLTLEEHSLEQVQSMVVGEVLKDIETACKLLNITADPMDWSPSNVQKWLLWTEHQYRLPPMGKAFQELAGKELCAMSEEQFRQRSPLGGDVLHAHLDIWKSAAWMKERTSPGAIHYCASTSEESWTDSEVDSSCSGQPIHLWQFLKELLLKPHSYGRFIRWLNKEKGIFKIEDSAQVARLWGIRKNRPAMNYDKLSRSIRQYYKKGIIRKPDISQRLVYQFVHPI
Summary of the method: as §1

[5] = target: T5, ETV7 (Homo sapiens, UniProt Q9Y603 1-341)
T5 sequence: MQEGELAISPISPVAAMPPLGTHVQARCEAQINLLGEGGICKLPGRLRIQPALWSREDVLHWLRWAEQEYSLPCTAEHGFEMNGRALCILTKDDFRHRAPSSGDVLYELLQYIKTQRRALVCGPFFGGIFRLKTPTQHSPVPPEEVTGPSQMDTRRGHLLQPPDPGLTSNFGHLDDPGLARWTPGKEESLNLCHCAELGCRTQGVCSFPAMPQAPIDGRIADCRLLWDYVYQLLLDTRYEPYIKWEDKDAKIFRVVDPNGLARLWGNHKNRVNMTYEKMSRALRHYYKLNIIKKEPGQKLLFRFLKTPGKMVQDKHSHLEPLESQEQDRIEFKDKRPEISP
Summary of the method: as §1

[6] = target: T6, ELF5 (Homo sapiens, UniProt Q9UKW6-2 1-255)
T6 sequence: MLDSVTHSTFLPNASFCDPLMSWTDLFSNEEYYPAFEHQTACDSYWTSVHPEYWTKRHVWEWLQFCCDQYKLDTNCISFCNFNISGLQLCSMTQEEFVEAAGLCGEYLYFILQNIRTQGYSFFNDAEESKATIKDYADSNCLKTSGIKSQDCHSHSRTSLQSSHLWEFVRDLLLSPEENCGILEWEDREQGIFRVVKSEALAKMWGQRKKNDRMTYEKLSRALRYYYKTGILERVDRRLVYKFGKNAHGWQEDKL
Summary of the method: as §1

[7] = target: T7, ETV3 (Homo sapiens, UniProt P41162-2 1-143)
T7 sequence: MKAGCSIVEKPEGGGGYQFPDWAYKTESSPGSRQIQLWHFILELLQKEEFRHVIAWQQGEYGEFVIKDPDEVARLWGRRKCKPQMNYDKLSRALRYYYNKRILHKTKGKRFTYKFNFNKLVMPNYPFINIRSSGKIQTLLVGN
Summary of the method: as §1

[8] = target: ETV6 (Homo sapiens, UniProt P41212 1-452)
Summary of the method: as §1

Chain of ETV6 (P41212 whole entry): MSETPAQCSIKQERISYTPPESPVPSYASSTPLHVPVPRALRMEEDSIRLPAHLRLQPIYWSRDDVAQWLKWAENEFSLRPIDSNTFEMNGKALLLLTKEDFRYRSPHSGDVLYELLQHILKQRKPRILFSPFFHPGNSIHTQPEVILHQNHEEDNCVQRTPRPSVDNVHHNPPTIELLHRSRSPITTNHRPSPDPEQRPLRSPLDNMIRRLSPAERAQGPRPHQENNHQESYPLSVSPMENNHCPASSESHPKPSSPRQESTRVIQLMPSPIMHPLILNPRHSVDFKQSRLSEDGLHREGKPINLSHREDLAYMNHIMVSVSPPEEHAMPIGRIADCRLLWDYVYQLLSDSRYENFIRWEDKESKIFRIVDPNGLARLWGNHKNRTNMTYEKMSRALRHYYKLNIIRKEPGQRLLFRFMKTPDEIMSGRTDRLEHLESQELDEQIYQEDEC

Row | Sequence | binding signal [1] | binding signal [2] | binding signal [3] | binding signal [4] | binding signal [5] | binding signal [6] | binding signal [7] | binding signal [8]
1 | CCACTT | 1.9 fold enrichment (6-mer frequency, TF over GST control) | 1.79 fold enrichment (6-mer frequency, TF over GST control) | 1.84 fold enrichment (6-mer frequency, TF over GST control) | 1.69 fold enrichment (6-mer frequency, TF over GST control) | 1.78 fold enrichment (6-mer frequency, TF over GST control) | 1.89 fold enrichment (6-mer frequency, TF over GST control) | 1.97 fold enrichment (6-mer frequency, TF over GST control) | 1.85 fold enrichment (6-mer frequency, TF over GST control)
2 | TTACCA | 1.07 fold enrichment (6-mer frequency, TF over GST control) | 1.07 fold enrichment (6-mer frequency, TF over GST control) | 1.13 fold enrichment (6-mer frequency, TF over GST control) | 1.09 fold enrichment (6-mer frequency, TF over GST control) | 1.12 fold enrichment (6-mer frequency, TF over GST control) | 1.04 fold enrichment (6-mer frequency, TF over GST control) | 1.16 fold enrichment (6-mer frequency, TF over GST control) | 1.07 fold enrichment (6-mer frequency, TF over GST control)
3 | TTCATT | 1.31 fold enrichment (6-mer frequency, TF over GST control) | 1.3 fold enrichment (6-mer frequency, TF over GST control) | 1.27 fold enrichment (6-mer frequency, TF over GST control) | 1.24 fold enrichment (6-mer frequency, TF over GST control) | 1.23 fold enrichment (6-mer frequency, TF over GST control) | 1.18 fold enrichment (6-mer frequency, TF over GST control) | 1.16 fold enrichment (6-mer frequency, TF over GST control) | 1.18 fold enrichment (6-mer frequency, TF over GST control)
4 | AACTAC | 1.54 fold enrichment (6-mer frequency, TF over GST control) | 1.44 fold enrichment (6-mer frequency, TF over GST control) | 1.42 fold enrichment (6-mer frequency, TF over GST control) | 1.48 fold enrichment (6-mer frequency, TF over GST control) | 1.39 fold enrichment (6-mer frequency, TF over GST control) | 1.5 fold enrichment (6-mer frequency, TF over GST control) | 1.45 fold enrichment (6-mer frequency, TF over GST control) | 1.51 fold enrichment (6-mer frequency, TF over GST control)
5 | CCTAAT | 1.24 fold enrichment (6-mer frequency, TF over GST control) | 1.33 fold enrichment (6-mer frequency, TF over GST control) | 1.33 fold enrichment (6-mer frequency, TF over GST control) | 1.36 fold enrichment (6-mer frequency, TF over GST control) | 1.31 fold enrichment (6-mer frequency, TF over GST control) | 1.25 fold enrichment (6-mer frequency, TF over GST control) | 1.22 fold enrichment (6-mer frequency, TF over GST control) | 1.31 fold enrichment (6-mer frequency, TF over GST control)
6 | GCTTCG | 1.56 fold enrichment (6-mer frequency, TF over GST control) | 1.31 fold enrichment (6-mer frequency, TF over GST control) | 1.32 fold enrichment (6-mer frequency, TF over GST control) | 1.35 fold enrichment (6-mer frequency, TF over GST control) | 1.44 fold enrichment (6-mer frequency, TF over GST control) | 1.3 fold enrichment (6-mer frequency, TF over GST control) | 1.37 fold enrichment (6-mer frequency, TF over GST control) | 1.29 fold enrichment (6-mer frequency, TF over GST control)
7 | GATGAC | 1.45 fold enrichment (6-mer frequency, TF over GST control) | 1.53 fold enrichment (6-mer frequency, TF over GST control) | 1.44 fold enrichment (6-mer frequency, TF over GST control) | 1.55 fold enrichment (6-mer frequency, TF over GST control) | 1.61 fold enrichment (6-mer frequency, TF over GST control) | 1.53 fold enrichment (6-mer frequency, TF over GST control) | 1.56 fold enrichment (6-mer frequency, TF over GST control) | 1.43 fold enrichment (6-mer frequency, TF over GST control)
8 | TCCTAT | 1.56 fold enrichment (6-mer frequency, TF over GST control) | 1.5 fold enrichment (6-mer frequency, TF over GST control) | 1.65 fold enrichment (6-mer frequency, TF over GST control) | 1.72 fold enrichment (6-mer frequency, TF over GST control) | 1.53 fold enrichment (6-mer frequency, TF over GST control) | 1.56 fold enrichment (6-mer frequency, TF over GST control) | 1.64 fold enrichment (6-mer frequency, TF over GST control) | 1.66 fold enrichment (6-mer frequency, TF over GST control)
